The panel holds about 83,000 compounds, 20% with a hit somewhere; the sample as a whole holds those more often.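 Method: cells in 96-well plates; compound added at one concentration; 48 h incubation; percent growth measured; values under 10 scored active.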 A number with no mark means an inactive call. Calls of active or inactive are those of the source.
Experiments:
Test in all cases: NCI-60 one-dose screen, 48 h (100 = growth as untreated, 0 = no growth, -100 = all killed)
Details in all cases: 10 µM unless noted
NCI-H23 lung = tested on: NCI-H23 lung
NCI-H226 lung = tested on: NCI-H226 lung
NCI-H322M lung = tested on: NCI-H322M lung
HOP-62 NSCLC = tested on: HOP-62 NSCLC
NCI-H460 lung = tested on: NCI-H460 lung
HOP-92 NSCLC = tested on: HOP-92 NSCLC
A549/ATCC NSCLC = tested on: A549/ATCC NSCLC
786-0 renal = tested on: 786-0 renal
COLO 205 colon = tested on: COLO 205 colon
DU-145 prostate = tested on: DU-145 prostate
K-562 leukemia = tested on: K-562 leukemia
MALME-3M melanoma = tested on: MALME-3M melanoma
MDA-MB-231 breast = tested on: MDA-MB-231 breast
RXF 393 renal = tested on: RXF 393 renal
SF-268 CNS = tested on: SF-268 CNS
SF-539 CNS = tested on: SF-539 CNS
UACC-257 melanoma = tested on: UACC-257 melanoma
M14 melanoma = tested on: M14 melanoma
SF-295 CNS = tested on: SF-295 CNS
NCI-H522 lung = tested on: NCI-H522 lung

| SMILES | growth (NCI-H23 lung) | growth (NCI-H226 lung) | growth (NCI-H322M lung) | growth (HOP-62 NSCLC) | growth (NCI-H460 lung) | growth (HOP-92 NSCLC) | growth (A549/ATCC NSCLC) | growth (786-0 renal) | growth (COLO 205 colon) | growth (DU-145 prostate) | growth (K-562 leukemia) | growth (MALME-3M melanoma) | growth (MDA-MB-231 breast) | growth (RXF 393 renal) | growth (SF-268 CNS) | growth (SF-539 CNS) | growth (UACC-257 melanoma) | growth (M14 melanoma) | growth (SF-295 CNS) | growth (NCI-H522 lung) |
| --- | --- | --- | --- | --- | --- | --- | --- | --- | --- | --- | --- | --- | --- | --- | --- | --- | --- | --- | --- | --- |
| [B-][N+](CC)(CC)c1ccccc1 | 105% | 106% | 96.9% | 101% | 110% | 81.9% | 102% | 105% | 102% | 106% | 105% | 98.1% | 119% | 115% | 103% | 97% | 105% | 88.6% |  |  |
| CCCCC(=O)OC1CCCCC1C (stereo not drawn) | 97.3% | 79.1% | 111% | 98.9% | 104% | 77.6% | 72.3% | 92.4% | 100% | 105% | 98.8% | 94.6% | 106% | 93.4% | 98.7% | 103% | 78.5% | 95.4% | 97% |  |
| CC[C@]12C=CCN3CC[C@@]4(c5cc([C@H]6CCC(=O)N6)c(OC)cc5N(C)[C@H]4[C@@](O)(C(=O)OC)[C@@H]1OC(C)=O)[C@@H]32 | 100% [2.5 µM] | 92.7% [2.5 µM] | 99.8% [2.5 µM] | 98.1% [2.5 µM] | 107% [2.5 µM] | 98.5% [2.5 µM] | 100% [2.5 µM] | 104% [2.5 µM] | 108% [2.5 µM] | 119% [2.5 µM] | 105% [2.5 µM] | 97.5% [2.5 µM] | 98.7% [2.5 µM] | 113% [2.5 µM] | 116% [2.5 µM] | 92.4% [2.5 µM] |  | 95.5% [2.5 µM] | 100% [2.5 µM] |  |
| COc1ccc(CCN2C(=O)C(C)(C)SC2=S)cc1OC | 101% | 105% | 103% | 103% | 105% |  | 101% | 102% | 111% | 98.8% | 100% | 96.2% | 97.5% | 109% | 94.7% | 105% | 98.9% | 98.4% | 96.8% | 93.8% |
| COc1ccc2c(c1)C(Br)=C(CCO)C2c1ccccc1 (stereo not drawn) | 95% | 100% | 15.8% | 22.1% | 9.69% (active) |  | 25.1% | 85.4% | 48.2% | -10.3% (active) | 122% | 90.6% | 56.3% | 20% | 84.3% | 63.7% | 77.6% | 89% | 1.56% (active) | 96.8% |
| O=c1[nH]ncc(Br)c1Br | -57% (active) | 112% | 94.7% | 90.2% | 65.9% | 62.3% | 69.3% | 71.6% | 22.4% | 54.4% | 3.3% (active) | -7.27% (active) | 28.7% | -85.5% (active) | -18.3% (active) | 93.5% | -36.7% (active) | -84.8% (active) | 102% |  |
| Cc1cc(C=O)c(C)c2c1[nH]c1ccccc12 | 98.5% | -21.9% (active) | 97.7% | 103% | 76.1% | 88.7% | 99.2% | 100% | 110% | 107% | 97.8% |  | 90.5% | 117% | 96.8% | 95.9% | 78.6% | 105% |  |  |
| Cn1cc(-c2csc(-c3cn(CCCN4CCCCC4)c4ccc(Br)cc34)n2)c2cccnc21 | 43.3% | 75.9% | 49.7% | -56.5% (active) | -66.8% (active) | 31.5% | -49% (active) | -75.9% (active) | -79.5% (active) | -26.5% (active) | -63.6% (active) | -25.7% (active) | -50.7% (active) | 23.3% | 46.1% | -73% (active) | 68.1% | -88.1% (active) | 31.8% |  |

Source: PubChem BioAssay (NCI)
